Among all 340,000 compounds or so, about 1,000 (0.29%) were called active. Rule as the data show it: inconclusive = inhibition above about 29% without an active follow-up result; inactive = below that. Only a sample is shown. Entries with a potency or affinity are not part of this list.
Molecular target: Genome polyprotein (Dengue virus type 2 (strain 16681-PDK53)) (UniProt P29991)
Assay: flavivirus cap methylation enzyme inhibition – biochemical, confirmation dose response, primary screen (AID 588689)
Conditions: Dengue-2 NS5 methyltransferase capping enzyme assay, at 25 µM, stronger effect = higher value
[1] = measured here: pilot screen replicate inhibition

CCCc1cc(=O)c2ccc(OCC(C)=O)cc2o1
inhibition: -9.24% (inactive)

COCCC(=O)NNS(=O)(=O)c1ccc(Cl)cc1
inhibition: 5.47% (inactive)

CC(C)N(CCNS(=O)(=O)c1ccc(Cl)cc1)C(C)C
inhibition: 0.97% (inactive)

CCOc1ccc(NC(=O)c2ccc(S(=O)(=O)N3CCOCC3)cc2)cc1
inhibition: 1.78% (inactive)

CC(C(=O)O)N1C(=O)C2C3c4ccccc4C(c4ccccc43)[C@@H]2C1=O (some centres not stated)
inhibition: -2.61% (inactive)

CN1C(=O)C2C3c4ccccc4C(c4ccccc43)[C@@H]2C1=O (some centres not stated)
inhibition: -1.31% (inactive)

CCC(C(=O)O)P(=O)(c1ccc(Cl)cc1)c1ccc(Cl)cc1 (configuration not stated)
inhibition: -8.59% (inactive)

COC1=CC(=O)C(OC)=C(OC)C1=O
inhibition: 6.99% (inactive)

CCCCCSc1nncc(=O)[nH]1
inhibition: 4.01% (inactive)

COc1ccc(-c2cccc(NC(=O)c3cccs3)c2)nn1
inhibition: -3.63% (inactive)

O=C(CSc1nc2ccccc2s1)Nc1cc(S(=O)(=O)N2CCOCC2)ccc1Cl
inhibition: -0.74% (inactive)

O=C1SCC(c2ccc(Cl)cc2Cl)=NN1Cc1nnc(-c2ccccc2)o1
inhibition: -1.48% (inactive)

O=C(O)CSc1ncnc2c1sc1nc(-c3ccccc3)c3c(c12)CCC3
inhibition: 22.7% (inactive)

O=c1[nH]cnc2c1sc1nc(-c3ccccc3)c3c(c12)CCCC3
inhibition: -9.17% (inactive)

CCN(CC)c1ccc(S(=O)(=O)N2CCOCC2)cc1NC(=O)CSC(=S)N1CCCC1
inhibition: -4.86% (inactive)

COCCN(C(=O)CSc1nnc(-c2cccc(Cl)c2)n1N)c1c(N)n(CC(C)C)c(=O)[nH]c1=O
inhibition: -1.15% (inactive)

C/C=N\NC(=O)CNC(=O)CNC(=O)c1ccccc1
inhibition: -9.83% (inactive)

Oc1ccc(Cl)cc1CNC1CCCCC1
inhibition: -11.2% (inactive)

Oc1ccc(CNC2CCCCC2)cc1
inhibition: -4.06% (inactive)

CC(=O)NCCNC(=O)c1oc2ccccc2c1CSc1ncn[nH]1
inhibition: 0% (inactive)

Cc1cc(C)nc(N/N=C/c2ccccc2OCC(=O)O)n1
inhibition: 0% (inactive)

COc1ccc(N=Cc2nc(-c3ccccc3)oc2OC(C)=O)cc1
inhibition: -15.3% (inactive)

COc1cccc(N=Cc2nc(-c3ccccc3)oc2OC(C)=O)c1
inhibition: -7.76% (inactive)

O=C1c2ccccc2C(=O)N1c1ccccc1
inhibition: -3.62% (inactive)

COc1ccc(-c2noc(-c3ccccc3C(=O)NCc3ccco3)n2)cc1OC
inhibition: -1.61% (inactive)

CCOC(=O)N1CCN(C(=O)/C=C/c2ccc(OC)c(OC)c2)CC1
inhibition: -5.82% (inactive)

CCOc1ccccc1/C=c1\sc2ncnn2c1=O
inhibition: 3.42% (inactive)

COc1ccccc1/C=c1\sc2nc(-c3ccco3)nn2c1=O
inhibition: 20.1% (inactive)

COc1ccccc1/C=C/C=c1\sc2nc(=O)c(Cc3ccccc3)nn2c1=O
inhibition: -9.19% (inactive)

COc1ccccc1/C=c1\sc2nc(-c3ccccc3OC)nn2c1=O
inhibition: 5.01% (inactive) | inhibition [1]: 1.52%

Cc1cccc(NS(=O)(=O)c2ccc(NS(=O)(=O)c3cccs3)cc2)c1
inhibition: 13.3% (inactive)

N#C/C=C/N1CCC(Cc2ccccc2)CC1
inhibition: -4.96% (inactive)

N#CCCN(C(=O)COC(=O)Cc1ccc(Br)cc1)c1ccccc1
inhibition: -13.2% (inactive)

CC(C)c1[nH]c(=O)c(C#N)c2c1CSC(C)(C)C2
inhibition: -6.61% (inactive)

COc1ccc(C(CCN2CCOCC2)c2c(O)cc(OC)cc2OC)cc1 (configuration not stated)
inhibition: -0.7% (inactive)

Oc1ccccc1CNCc1ccccc1
inhibition: -2.38% (inactive)

OCc1ccccc1CNCc1ccccc1
inhibition: -5.52% (inactive)

CSc1ncccc1C(=O)OCc1cccc([N+](=O)[O-])c1
inhibition: 0% (inactive)

COc1ccc(NC(=O)N(C)C[C@@H]2OCc3cnnn3CCCC(=O)N([C@H](C)CO)C[C@H]2C)cc1
inhibition: 0.55% (inactive)

Cc1ccc(C(=O)Nc2ccc3cn[nH]c3c2)cc1S(=O)(=O)N1CCOCC1
inhibition: -0.88% (inactive)

CC(C)c1cc(=O)oc2c3c4c(cc12)CCCN4CCC3
inhibition: 0% (inactive)

O=c1oc2c3c4c(cc2c2c1CCC2)OCCN4CCC3
inhibition: 24.7% (inactive)

N/C(=N\OC(=O)CCC1CCCCC1)c1cccc([N+](=O)[O-])c1
inhibition: -1.88% (inactive) | inhibition [1]: 1.82%

O=C(CSc1ccccc1)N1CCN(S(=O)(=O)c2ccccc2F)CC1
inhibition: 3.25% (inactive)

C=CCn1c(NC(=O)c2ccc(Br)o2)c(S(=O)(=O)c2ccccc2)c2nc3ccccc3nc21
inhibition: -4.19% (inactive)

CCCCn1c(NC(=O)c2ccco2)c(S(=O)(=O)c2ccc(C)cc2)c2nc3ccccc3nc21
inhibition: -64.2% (inactive)

OCCC1CN(Cc2cnn(-c3ccccc3Cl)c2)CCN1Cc1ccsc1 (configuration not stated)
inhibition: -2.26% (inactive)

CC(C)N(C(=O)[C@H]1C[C@H](CC(=O)NCCN2CCOCC2)C(=O)N2CCc3c([nH]c4cc(-c5ccco5)ccc34)[C@]12C)C(C)C
inhibition: -6.51% (inactive)

Cc1cccc(C2c3c(n(C)c(=O)n(C)c3=O)N=C3c4ccccc4C(=O)C32)c1 (configuration not stated)
inhibition: 2.3% (inactive)

Cc1nn(-c2ccccc2)c(C)c1-c1ccccc1O
inhibition: -5.22% (inactive) | inhibition [1]: -6.7%

C=C(CC)C(=O)c1ccc(OCC(=O)O)c(Cl)c1Cl
inhibition: -3.73% (inactive)

O=C(O)COc1ccc2nsnc2c1Cl
inhibition: -9.55% (inactive)

CCOCCCNCC(O)c1ccccc1 (configuration not stated)
inhibition: 0% (inactive)

CC1(C)CC(=NO)CC(C)(C)N1
inhibition: 0% (inactive)

COc1cc(C(=O)Nc2ccc(S(=O)(=O)Nc3ncccn3)cc2)c([N+](=O)[O-])cc1OC
inhibition: 0.74% (inactive)

COc1ccc(S(=O)(=O)/N=C2/NC(=O)/C(=C\c3cc(OC)c(OC)cc3[N+](=O)[O-])S2)cc1
inhibition: 2.45% (inactive)

COc1ccc([N+](=O)[O-])cc1NS(=O)(=O)c1ccccc1
inhibition: 5.1% (inactive)

Cc1cc(NS(=O)(=O)c2ccccc2)c([N+](=O)[O-])cc1C
inhibition: 4.34% (inactive)

Cc1ccc(/C=N/NC(=O)C(C)Oc2cccc3ccccc23)o1 (configuration not stated)
inhibition: -3.22% (inactive)

CCC1(C)NC(=O)N(CC(=O)N2CCC(Cc3ccccc3)CC2)C1=O (configuration not stated)
inhibition: -9.76% (inactive)

C/C(CC(C)C)=N/Nc1ccc([N+](=O)[O-])cc1[N+](=O)[O-]
inhibition: -3.83% (inactive)

CC(Cc1ccccc1)=NNc1ccc([N+](=O)[O-])cc1[N+](=O)[O-]
inhibition: 10.5% (inactive)

CC(=O)NC(C)c1nc2ccccc2n1C(C)C (configuration not stated)
inhibition: -3.46% (inactive)

COc1ccc(/C=C/C=C2\NC(=S)NC2=O)cc1
inhibition: -2.15% (inactive)

CC(/C=C1\NC(=S)NC1=O)=C\c1ccccc1
inhibition: -7.18% (inactive)

CCC(C)(C(=O)NC1CCCC1)N(C(=O)CNC(=O)c1ccccc1)c1c(C)n(C)n(-c2ccccc2)c1=O (configuration not stated)
inhibition: 0% (inactive)

COc1ccc(CNC(=O)c2cc3ccccc3oc2=O)cc1
inhibition: -1.96% (inactive)

COc1ccc(CN(C)CC(=O)Nc2c(C)cccc2C)c(OC)c1
inhibition: 1.51% (inactive)

CCOc1cc(S(=O)(=O)Nc2cc(C)cc(C)c2)ccc1Cl
inhibition: 0% (inactive)

COc1ccc(NS(=O)(=O)c2ccc(Cl)c(N)c2)cc1Br
inhibition: -3.69% (inactive)

COc1ccccc1CCC(=O)N(C)CC(=O)Nc1ccc(F)cc1
inhibition: 1.3% (inactive)

O=C(NNc1cccc(Cl)c1)c1cccnc1Cl
inhibition: -5.34% (inactive)

COc1ccc(/C=C(/C#N)C(=O)Nc2ccccc2C)cc1C(=O)O
inhibition: 0% (inactive)

COc1cc(/C=C(\C#N)C(=O)Nc2cccc3ncccc23)cc(OC)c1OC
inhibition: -57.5% (inactive)

O=C(CN1CCN(C(c2ccccc2)c2ccccc2)CC1)NC(=O)NCc1ccco1
inhibition: -1.64% (inactive)

CCN(CC)c1ccc(/C=N/N=C(c2ccccc2)c2ccccc2)c(O)c1
inhibition: -35.6% (inactive)

O=C(/C(=N/N=C/c1ccc(O)c(O)c1)c1ccccc1)c1ccccc1
inhibition: 7.23% (inactive)

Oc1ccc(/C=N/N(c2ccccc2)c2ccccc2)c(O)c1O
inhibition: 9.52% (inactive)

COc1cc(/C=N/N=C(/C(=O)c2ccccc2)c2ccccc2)cc(OC)c1O
inhibition: 0% (inactive)

CC(C)c1ccc(Nc2nc(N3CCOCC3)nc(N3CCOCC3)n2)cc1
inhibition: -4.95% (inactive)

COC(=O)C(C(=O)OC)N1C(=O)CCC1=O
inhibition: -3.21% (inactive)

CC(=O)c1ccc(NC(=O)CCc2nnc3ccc(N4CCCC4)nn23)cc1
inhibition: 1.97% (inactive)

CN(C)C1=NC[C@H](Cc2ccccc2)N1CC1CCC(C(C)(C)C)CC1 (some centres not stated)
inhibition: 0.79% (inactive)

Cc1ccc(S(=O)(=O)N2[C@@H](c3ccc(C(C)(C)C)cc3)C(C(=O)O)=CC[C@H]2c2ccc(C(C)C)cc2)cc1
inhibition: -2.65% (inactive) | inhibition [1]: 0.6%

Cc1ccc(S(=O)(=O)N2[C@@H](c3ccc(Cl)cc3)C(C(=O)O)=CC[C@H]2c2ccc(Cl)cc2)cc1
inhibition: 13.5% (inactive)

Cc1ccc([C@@H]2CC=C(C(=O)O)[C@H](c3ccccc3)N2S(=O)(=O)c2ccc(C)cc2)cc1
inhibition: -3.2% (inactive)

Cc1ccc([C@@H]2CC=C(C(=O)O)[C@H](c3ccc(Cl)cc3)N2S(=O)(=O)c2ccc(C)cc2)cc1
inhibition: 19.5% (inactive)

Cc1ccc(S(=O)(=O)NCCC(=O)OCC(=O)N(Cc2ccccc2)C(C)(C)C)cc1
inhibition: 7.2% (inactive)

CC1(C)CC2CC(C)(CN2C(=O)COC(=O)c2cccc([N+](=O)[O-])c2)C1 (configuration not stated)
inhibition: 6.17% (inactive)

CC(C(=O)Nc1ccccc1F)N1C(=O)c2ccccc2C1=O (configuration not stated)
inhibition: 4.32% (inactive)

CC(C(=O)Nc1ccc2c(c1)OCO2)N(C)CC(=O)Nc1ccc(Cl)cc1 (configuration not stated)
inhibition: 2.29% (inactive)

Cc1ccc2c(C(=O)CN3CCCCC3CCO)c(C)[nH]c2c1 (configuration not stated)
inhibition: -12.1% (inactive)

Cc1ccc(N2CN(Cc3ccco3)CNC2=S)cc1
inhibition: -4.68% (inactive)

Source: PubChem BioAssay AID588689 (Southern Research Specialized Biocontainment Screening …, 2011)
